“And” between values parts separate entries of the source, which are not always exact repeats. Equal entries are not always repeated. Records with an inconclusive call do not appear. Entries that show only a call come without a potency. The source made the active and inactive calls. Unless noted, calls follow the shape of the dose curve; as a rule, active = well fitted curve in the direction sought with a large enough effect; inconclusive = small, poorly fitted or top-dose-only effect, or another doubt; inactive = no such curve, though single readings can be large; an effect the other way counts as inactive or inconclusive.
Legend:
[1] = molecular target: Calcium and integrin-binding protein 1 (Homo sapiens) (UniProt Q99828); experiment: Primary qHTS for Identification of Calcium Integrin Binding Protein 1 (CIB1) Competitor (AID 1508620);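 also: GST tagged CIB1 binding a fluorescein labelled alphaIIb integrin peptide tracer; top concentration of the series differs between compounds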
Sequence of Calcium and integrin-binding protein 1 (Homo sapiens) (Q99828 whole entry, looked up): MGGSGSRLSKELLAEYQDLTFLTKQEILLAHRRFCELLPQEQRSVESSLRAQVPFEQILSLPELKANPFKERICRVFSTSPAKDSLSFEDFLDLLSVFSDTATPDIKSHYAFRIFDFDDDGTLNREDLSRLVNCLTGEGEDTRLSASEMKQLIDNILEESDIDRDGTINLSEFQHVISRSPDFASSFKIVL
Summary of the method: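 Fluorescence polarization competition: GST-tagged CIB1 (1 uM final) preincubated with compound 15 min at room temperature, then FITC-labelled alphaIIb peptide (100 nM final) added. After 15 min at room temperature, polarization read at Ex 480/Em 540.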

[2] = Primary qHTS for small molecule stabilizers of the endoplasmic reticulum resident proteome: Secreted ER Calcium Modulated Protein (SERCaMP) assay (AID 1508630)
Summary of the method: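 GLuc-SERCaMP-expressing SH-SY5Y cells, pretreated 16 h with compound, are challenged with thapsigargin to empty ER calcium stores; after 4 h, coelenterazine is added directly to the medium and luminescence is imaged.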

[3] = A High-Content qHTS Against Drug Library for the Identification of Small Molecules that Inhibit DYT1 Early Onset Primary Dystonia-Associated Cell Pathology (AID 1645839; calls by dose curve; also: series mostly up to about 46 µM)
Summary of the method: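 Flp-In T-REx 293 cells with tetracycline-inducible EGFP-delE hTOR1A (WT EGFP-hTOR1A as reference), 800 cells/well; compound added with tetracycline, 48 h at 37 C. Fixed, permeabilized cells imaged; %pathology (punctate TorsinA) primary, cell count counterscreen.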

[4] = molecular target: Cytochrome P450 2D6 (Homo sapiens) (UniProt P10635); experiment: Cytochrome P450 family 2 subfamily D member 6 (CYP2D6) small molecule antagonists: luciferase biochemical (cell-free) qHTS assay (AID 1645840; active = well fitted curve in the direction sought with a large enough effect in the repeat runs; an effect the other way counts as inactive or inconclusive; also: nearly all actives have a fitted effect of over 55% in size; also: potency is read from the fitted curve at half-maximal effect)
Sequence of Cytochrome P450 2D6 (Homo sapiens) (P10635 whole entry, looked up): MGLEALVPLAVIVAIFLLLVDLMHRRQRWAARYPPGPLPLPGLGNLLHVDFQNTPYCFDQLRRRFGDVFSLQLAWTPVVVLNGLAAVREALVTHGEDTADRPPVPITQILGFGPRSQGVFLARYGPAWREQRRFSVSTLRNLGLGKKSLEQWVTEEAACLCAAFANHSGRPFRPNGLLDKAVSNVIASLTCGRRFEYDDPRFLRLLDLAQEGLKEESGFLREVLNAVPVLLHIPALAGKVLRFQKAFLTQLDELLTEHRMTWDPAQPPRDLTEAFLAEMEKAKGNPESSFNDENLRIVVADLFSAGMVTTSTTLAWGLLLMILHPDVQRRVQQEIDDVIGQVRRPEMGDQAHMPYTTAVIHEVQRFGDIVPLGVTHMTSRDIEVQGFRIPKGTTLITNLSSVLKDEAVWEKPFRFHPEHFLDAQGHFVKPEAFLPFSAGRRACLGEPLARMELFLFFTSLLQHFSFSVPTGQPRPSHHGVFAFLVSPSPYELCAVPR
Summary of the method: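 P450-Glo luminescent screen: recombinant CYP2D6 enzyme–proluciferin substrate mix preincubated with compound 10 min at room temperature, then NADPH regeneration added for 1 h at room temperature. Detection reagent added for 20 min; luciferin light read as relative luminescence units.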

[5] = molecular target: Cytochrome P450 2C9 (Homo sapiens) (UniProt P11712); experiment: Cytochrome P450 family 2 subfamily C member 9 (CYP2C9) small molecule antagonists: luciferase biochemical (cell-free) qHTS assay (AID 1645842; active = well fitted curve in the direction sought with a large enough effect in the repeat runs; an effect the other way counts as inactive or inconclusive; also: nearly all actives have a fitted effect of over 55% in size; also: potency is read from the fitted curve at half-maximal effect)
Sequence of Cytochrome P450 2C9 (Homo sapiens) (P11712 whole entry, looked up): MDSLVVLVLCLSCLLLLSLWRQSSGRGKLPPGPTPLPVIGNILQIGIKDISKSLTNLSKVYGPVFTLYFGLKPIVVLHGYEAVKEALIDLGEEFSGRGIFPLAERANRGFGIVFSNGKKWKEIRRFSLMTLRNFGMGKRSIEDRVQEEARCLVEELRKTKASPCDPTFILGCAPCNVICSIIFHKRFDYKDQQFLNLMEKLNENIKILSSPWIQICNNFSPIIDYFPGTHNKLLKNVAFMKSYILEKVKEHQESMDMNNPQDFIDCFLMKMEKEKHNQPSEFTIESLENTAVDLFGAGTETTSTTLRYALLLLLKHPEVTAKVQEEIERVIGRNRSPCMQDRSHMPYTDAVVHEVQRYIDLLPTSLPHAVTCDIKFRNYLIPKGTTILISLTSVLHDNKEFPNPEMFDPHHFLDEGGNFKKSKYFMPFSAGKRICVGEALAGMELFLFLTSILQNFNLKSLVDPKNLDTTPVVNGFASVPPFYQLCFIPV
Summary of the method: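 Luminescence, after 20 min with luciferin detection reagent, reflected CYP2C9 turnover during a 1 h NADPH-driven reaction at 37C. Enzyme-substrate mix contained 0.4% bovine serum albumin and was preincubated with compound 10 min at room temperature.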

Row | Structure (SMILES) | Potency [1] | Potency [2] | Potency [3] | Potency [4] | Potency [5]
1 | CCCCC(CC)COC(=O)C(C#N)=C(c1ccccc1)c1ccccc1 (stereo unspecified) | inactive | inactive | inactive | 1.23 µM (active) and 3.38 µM (active) | 1.1 µM (active) and 3.01 µM (active)
2 | CN1C(C(=O)Nc2ccccn2)=C(O)c2sccc2S1(=O)=O | inactive | inactive | inactive | inactive | 12.3 µM (active)
3 | COc1cc(OC)c(C(=O)CCCN2CCCC2)c(OC)c1 | inactive | inactive | inactive | 11 µM (active) | inactive
4 | Cc1cc2c(s1)Nc1ccccc1N=C2N1CCN(C)CC1 | inactive | inactive | – | inactive | inactive
5 | Nc1ccn([C@@H]2O[C@H](CO)[C@@H](O)C2O)c(=O)n1 (stereo partly specified) | inactive | inactive | – | inactive | –
6 | Cc1nc(-c2ccc(OCC(C)C)c(C#N)c2)sc1C(=O)O | inactive | inactive | – | inactive | –
7 | CC(=O)Nc1ccc(O)cc1 | – | inactive | inactive | inactive | inactive
8 | O=c1ccc2ccc(O)c(O)c2o1 | inactive | inactive | – | inactive | –
9 | Cc1ccc(C(=O)c2cc(O)c(O)c([N+](=O)[O-])c2)cc1 | inactive | inactive | – | inactive | 5.49 µM (active)
10 | O=C(NCC1CCCCN1)c1cc(OCC(F)(F)F)ccc1OCC(F)(F)F (stereo unspecified) | inactive | – | inactive | – | inactive
11 | COc1c2occc2cc2ccc(=O)oc12 | inactive | – | inactive | – | 3.89 µM (active)
12 | CCCCN(CCCC)CCC(O)c1cc2c(Cl)cc(Cl)cc2c2cc(C(F)(F)F)ccc12 (stereo unspecified) | inactive | inactive | – | 0.55 µM (active) | inactive
